Experimental data taken from PubChem BioAssay AID1259310 (The Scripps Research Institute Molecular Screening Center, 2017).
“And” between values parts separate entries of the source, which are not always exact repeats. Identical values can stand only once. About 850 (0.13%) of roughly 650,000 compounds were called active. This is one part of a sample in which actives are shown more often than they occur. A number with no mark means an inactive call. Rule as the data show it: active = normalized activity above about 1.9%; inactive = the rest.

The compounds below were run against F-box/WD repeat-containing protein 7 (Homo sapiens) (UniProt Q969H0) (assay: FBW7 E3 ligase activators, primary screen, biochemical, AlphaScreen, human (AID 1259310;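 also: purified mutant Fbw7 with reduced substrate affinity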)). Details: AlphaScreen FBW7–phospho-cyclin E peptide binding, activator screen; at 26.1 µM; active compounds read high.
Chain of F-box/WD repeat-containing protein 7 (Homo sapiens) (Q969H0 whole entry, looked up): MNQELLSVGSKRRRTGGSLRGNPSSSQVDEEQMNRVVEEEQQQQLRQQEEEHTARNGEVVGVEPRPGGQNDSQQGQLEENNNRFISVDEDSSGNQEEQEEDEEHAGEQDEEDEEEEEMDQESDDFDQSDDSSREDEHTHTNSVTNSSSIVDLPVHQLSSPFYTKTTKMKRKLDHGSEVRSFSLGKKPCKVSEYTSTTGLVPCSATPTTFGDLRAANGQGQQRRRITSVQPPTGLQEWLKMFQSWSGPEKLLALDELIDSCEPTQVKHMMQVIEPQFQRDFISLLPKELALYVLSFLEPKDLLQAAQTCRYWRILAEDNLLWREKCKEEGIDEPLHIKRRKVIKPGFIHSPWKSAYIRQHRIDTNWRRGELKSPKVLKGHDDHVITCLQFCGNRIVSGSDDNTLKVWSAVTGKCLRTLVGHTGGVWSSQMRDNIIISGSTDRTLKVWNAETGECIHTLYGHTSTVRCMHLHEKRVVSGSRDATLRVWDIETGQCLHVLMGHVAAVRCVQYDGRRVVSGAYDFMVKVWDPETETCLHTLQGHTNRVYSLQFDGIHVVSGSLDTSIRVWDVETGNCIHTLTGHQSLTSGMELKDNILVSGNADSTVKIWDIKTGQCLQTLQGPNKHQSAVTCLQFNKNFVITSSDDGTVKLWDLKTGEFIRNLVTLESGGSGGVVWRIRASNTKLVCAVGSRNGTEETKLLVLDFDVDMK

In order of falling normalized activity (activation):
1. Cc1ccc(Oc2ccc(N(C)C(=O)Nc3ccc(Cl)cc3)cc2)nn1  0.86%
2. Cc1ncn(-c2ccc(Nc3cc(-c4cnn(C(C)C)c4-c4ccc(F)cc4)ccn3)cc2)n1  0.79%
3. CC(=O)Nc1ccc(Nc2nc(Nc3ccncn3)nc3c2ncn3-c2ccsc2)cc1  0.77%
4. O=C(CN(c1ccccc1)S(=O)(=O)c1ccccc1[N+](=O)[O-])Nc1ccc(F)cc1  0.71%
5. CC(C)N(Cc1ccccc1)C(=O)c1cc2c(=O)n3ccccc3nc2n1C  0.69%
6. Cc1cc(C(=O)N2CCC(c3[nH]ncc3-c3ccncc3)CC2)c(C)[nH]1  0.63%
7. CCSCCOC(=O)C1=C(C)NC2=C(C(=O)CC(c3ccccc3)C2)C1c1ccccc1 (centres undefined)  0.61%
8. CNc1cc(-c2ccnc(Nc3ccc(-n4cnc(C)n4)cc3)c2)no1  0.51%
9. Cc1ccc(-c2nnc3ccc(SCC(N)=O)nn23)cc1  0.47%
10. CCOC(=O)CSc1nc2ccsc2c(=O)n1CCc1ccc(OC)c(OC)c1  0.46%
11. COCCNC(=O)/C(C#N)=C/c1ccc(N2CCOCC2)cc1  0.46%
12. N/C(=N\OCc1cc2c(cc1Cl)OCO2)c1nonc1N  0.4%
13. O=C(O)CSc1ccc2nnc(-c3ccc(F)cc3)n2n1  0.39%
14. O=C(c1cnsc1)N1CCCC(c2ncncc2-c2ccncc2)C1 (centres undefined)  0.35%
15. CC(C)NCCOCCOc1cccc(Br)c1  0.35%
16. Cc1c(C(=O)N2CCCC2)sc2ncn(CC(=O)N3CCCC3)c(=O)c12  0.33%
17. CN(C)c1cccc(Nc2cc(C(=O)NC3CC3)c3ccccc3n2)c1  0.31%
18. CCCCSc1nnc2c(n1)OC(c1ccc(N(C)C)cc1)Nc1ccccc1-2 (centres undefined)  0.3%
19. COCCOC(=O)C1=C(C)NC2=C(C(=O)CC(c3ccccc3)C2)C1c1cc(OC)ccc1OC (centres undefined)  0.27%
20. CCOC(=O)N1CCC(NC(=O)CC2C(=O)NCCN2Cc2ccoc2)CC1 (centres undefined)  0.27%
21. O=C1NC(=O)C(=Cc2ccc(OC(=O)c3ccc(Cl)c(Cl)c3)cc2)C(=O)N1  0.22%
22. COCCCN1C(=O)C2C(C(=O)Nc3cccc(C)c3)C3C=CC2(O3)C1C(=O)NC1CCCC(C)C1C (centres undefined)  0.2%
23. CC(C)NCC(=O)N(c1ccccc1)N1CCOCC1  0.19%
24. CC(C)CC(C(=O)NC1CCCC1)N(C(=O)c1snc(C(N)=O)c1N)C1CCCC1 (centres undefined)  0.18%
25. C=CCNC(=O)c1cc2c(=O)n3cccc(C)c3nc2n1C  0.17%
26. Cc1c(NC(=O)c2ccc(Br)cc2)cccc1-c1nc2ccccc2o1  0.17%
27. CSc1ncc(C(=O)Nc2ccc3c(c2)OCCO3)c(C)n1  0.15%
28. Cc1c(Cc2ccccc2)c(N2CCCCC2)n2c(nc3ccccc32)c1C#N  0.12%
29. Nc1nnc(-c2ccc(Cn3c(-c4cncs4)nc4ccccc43)cc2)s1  0.1%
30. COc1ccccc1C1N(Cc2ccccc2)CCN1Cc1ccccc1  0.1%
31. CCCCOC(=O)c1cccc(NC(=O)CN2C(=O)c3ccccc3C2=O)c1  0.09%
32. C=CCOC(=O)C1=C(C)Nc2c(c(=O)n(C)c(=O)n2C)C1c1ccc2c(c1)OCO2 (centres undefined)  0.09%
33. O=C(Nc1ccc(N2CCOCC2)cc1)c1cccc(-n2nccc2NC(=O)C2CC2)c1  0.06%
34. C[C@@H](c1ccccc1)n1c(=O)[nH]c2ncc(-c3ccccc3)nc21  0.05%
35. O=C(CCCOc1ccc(Cl)cc1Cl)N1CCCC1  0.05%
36. CCOC(=O)C1=C(C)N=c2s/c(=C\c3ccc(OCc4ccc([N+](=O)[O-])cc4)c(OC)c3)c(=O)n2C1c1ccc2c(c1)OCO2 (centres undefined)  0.04%
37. O=C1C2C3c4ccccc4C(c4ccccc43)C2C(=O)N1CCCCO (centres undefined)  0.04%
38. COCc1cc(C)nc(OCC(=O)c2ccccc2)c1C#N  0.04%
39. COCCNc1ncc(-c2cccs2)cn1  0.02%
40. CC(C)OCCCNC(=O)Nc1cccc(Cl)c1  0.02%
41. O=C(Cc1cccs1)NCCS(=O)(=O)N1CCN(c2ccccn2)CC1  0.01%
42. CC(=O)c1cccc(-c2nc3ncnc(NCCOc4ccccc4)c3[nH]2)c1  0.01%
43. COc1ccc(N2CCN(C(CNC(=O)C(C)C)c3ccco3)CC2)cc1 (centres undefined)  0%
44. O=c1c(NCCN2CCCCCC2)c(-c2ccc(Cl)cc2)c1=O  0%
45. C=CCn1c(=NC(=O)c2ccccc2[N+](=O)[O-])sc2cc(S(N)(=O)=O)ccc21  0%
46. COC(=O)c1c(OCc2ccncc2)cc(=O)n2c1CCN(CCCSC)CC2  0%
47. COc1ccc2c(c1)c(=O)c1ccccc1n2CC(=O)Nc1ccc(F)cc1  0%
48. O=C(NCc1nnc2n1CCN(Cc1c(F)cccc1Cl)CC2)c1ccccc1  -0.02%
49. COCCn1nnnc1C(c1cc2cc(C)c(C)cc2[nH]c1=O)N1CCCCC1 (centres undefined)  -0.02%
50. Cc1cc(Nc2ccc(Cl)cc2)n2c(nc3ccccc32)c1C#N  -0.02%
51. Nc1ccnc2cc(-c3ccccc3)nn12  -0.02%
52. COc1ccc(Br)cc1CN(C)Cn1cnc2ccccc21  -0.03%
53. CCCCSc1ncnc2c1c(-c1ccccc1)cn2-c1ccc(OC)cc1  -0.03%
54. Cc1ccc(C(=O)NC(C)C(c2cccs2)N2CCN(C)CC2)cc1 (centres undefined)  -0.03%
55. COc1ccccc1NC(=O)c1c(C)nc(SCC(=O)c2ccccc2)c(C#N)c1-c1ccc(C)o1  -0.03%
56. O=C(CSc1n[nH]c(-c2cccs2)n1)NC(=O)NC12CC3CC(CC(C3)C1)C2  -0.03%
57. COCCn1nnnc1C(c1cc2ccc(C)cc2[nH]c1=O)N1CCCC1 (centres undefined)  -0.04%
58. Cc1c(C(=O)N2CCOCC2)oc2c1-c1nn(CC(=O)NC(C)c3ccccc3)cc1CC2 (centres undefined)  -0.04%
59. Cc1ccc(C(C)C)c(OCC(=O)Oc2ccc3c(c2)oc(=O)c2ccccc23)c1  -0.05%
60. CC1=C(C#N)C(=O)N(CCCO)C(=O)/C1=C\c1ccc(-c2ccc(Cl)cc2)o1  -0.06%
61. O=C(Nc1ccc(C(=O)Nc2nccs2)cc1)c1ccc2c(c1)C(=O)N(c1ccccc1-c1ccccc1)C2=O  -0.08%
62. O=C(CNC(=O)OCc1ccccc1)Oc1ccc2c(-c3ccccc3)cc(=O)oc2c1  -0.09%
63. CC1CCCN(S(=O)(=O)c2cccc3cccnc23)C1 (centres undefined)  -0.09%
64. Cc1sc2ncn3c(SCC(=O)N4CCc5ccccc54)nnc3c2c1C  -0.09%
65. Cc1ccc(-c2csc(/C(C#N)=C/c3ccccc3[N+](=O)[O-])n2)cc1  -0.09%
66. CCOc1ccc(Nc2nc(C)c([N+](=O)[O-])c(Nc3ccc(OC)cc3)n2)cc1  -0.11%
67. CN(C)c1cccc(Nc2cccc(C(=O)NC3CC3)n2)c1  -0.12%
68. NC(=O)CN(c1ccccc1)S(=O)(=O)c1ccccc1[N+](=O)[O-]  -0.14%
69. CC(=O)Nc1ccc(Nc2nc(Nc3ccc(-n4ccnc4)cc3)nc3c2ncn3-c2ccsc2)cc1  -0.15%
70. Cc1ccc(C)c(C(=O)Nc2ncc(S(=O)(=O)c3ccc([N+](=O)[O-])cc3)s2)c1  -0.16%
71. CCCCOc1ccc(/C=C/c2nc3ccccc3c(=O)n2-c2ccc(C)c(C)c2)cc1  -0.23%
72. O=C(O)CCCN1C(=O)C(=O)/C(=C(\O)c2ccccc2)C1c1cccc(F)c1 (centres undefined)  -0.31%
73. COC(=O)COc1ccc(S(=O)(=O)N2CCN(c3cc(Cl)ccc3C)CC2)cc1  -0.32%
74. CCOc1ccc(NC(C)C(=O)N/N=C/c2ccccc2O)cc1 (centres undefined)  -0.35%
75. Cc1ccc(N=c2scc(C)n2CCCO)cc1  -0.38%

In the case of `NC(=O)CSc1ccc2nnc(-c3ccccn3)n2n1`, the normalized activity (activation) was 69.7% (active).
For `CCN(Cc1ccccc1)C(=O)c1cc2c(=O)n3cccc(C)c3nc2n1C`, the normalized activity (activation) was 3.93% (active).
`O=C(c1cnsc1)N1CCC(c2[nH]ncc2-c2ccncc2)CC1` was tested, and the normalized activity (activation) was 2.18% (active).
With `COCCn1nnnc1C(c1cc2cc(C)cc(C)c2[nH]c1=O)N1CCOCC1` (centres undefined) the normalized activity (activation) was 2.29% (active).
In the case of `CCSCCOC(=O)C1=C(C)NC2=C(C(=O)CC(c3ccccc3)C2)C1c1ccc(OC)cc1OC` (centres undefined), the normalized activity (activation) was 2.28% (active).
`CC(=O)N(C)c1nc(-c2cccc(N(C)C)c2)ccc1C(=O)NC1CCCCC1` was tested, and the normalized activity (activation) was 1.86% (active).
`CCOC(=O)/C(C#N)=C/c1cc(C)n(-c2ccc(C(=O)OCC)cc2)c1C` was tested, and the normalized activity (activation) was -0.1% and -0.13%.
With `CCOC(=O)/C(C#N)=C/c1ccc(N2CCCCC2)cc1` the normalized activity (activation) was 1.85% (active).
`Cc1ncn(-c2ccc(Nc3cc(-c4nocc4-c4ccccn4)ccn3)cc2)n1` was tested, and the normalized activity (activation) was 2.76% (active).
For `Cc1c(C(=O)N2CCCC2)oc2c1-c1nn(CC(=O)N3CCCC3)cc1CC2`, the normalized activity (activation) was 8.41% (active).
With `Cc1cc(NCCN2CCCCCC2)n2c(nc3ccccc32)c1C#N` the normalized activity (activation) was 2.12% (active).
For `CC(=O)Nc1ccc(Nc2nc(Nc3cnccn3)nc3c2ncn3-c2ccccc2)cc1`, the normalized activity (activation) was 2.09% (active).
For `O=C(CN(c1ccccc1)S(=O)(=O)c1ccccc1[N+](=O)[O-])N/N=C/c1ccco1`, the normalized activity (activation) was 2.75% (active).
`N/C(=N\OC(=O)CCCOc1ccc(Cl)cc1Cl)c1nonc1N` was tested, and the normalized activity (activation) was 4.98% (active).
